{
  "source": "PubChem BioAssay (EPA / NIEHS)",
  "note": "Results filed as inconclusive are left out. The source made the active and inactive calls. How the source made its calls: active means hit-call score of the fitted dose curve at least 0.9, where 1 is the maximum; inconclusive means response in the unintended direction; inactive means score below 0.9.",
  "data": [
    {"target": "human Esterase Plasma (ES), BCHE (gene 590) (UniProt P06276)", "sequence (P06276 whole entry, looked up)": "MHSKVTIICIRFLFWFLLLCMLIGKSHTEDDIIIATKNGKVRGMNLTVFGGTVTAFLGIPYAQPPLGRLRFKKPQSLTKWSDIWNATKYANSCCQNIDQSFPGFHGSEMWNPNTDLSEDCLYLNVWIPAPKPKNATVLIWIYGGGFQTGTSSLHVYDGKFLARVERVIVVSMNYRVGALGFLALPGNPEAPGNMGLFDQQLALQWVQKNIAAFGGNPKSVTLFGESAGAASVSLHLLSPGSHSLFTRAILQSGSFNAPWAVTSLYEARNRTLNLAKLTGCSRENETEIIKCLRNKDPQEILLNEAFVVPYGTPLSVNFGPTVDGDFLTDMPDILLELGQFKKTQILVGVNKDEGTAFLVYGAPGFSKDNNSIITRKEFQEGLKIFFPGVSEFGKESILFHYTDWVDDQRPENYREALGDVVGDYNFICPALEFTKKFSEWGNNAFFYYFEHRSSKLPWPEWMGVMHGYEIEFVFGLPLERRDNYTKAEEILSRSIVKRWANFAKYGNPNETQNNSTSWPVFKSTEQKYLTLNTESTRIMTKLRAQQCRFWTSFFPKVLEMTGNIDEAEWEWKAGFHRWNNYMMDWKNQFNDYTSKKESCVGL", "assay": "NVS_ENZ_hES: NovaScreen (NVS) Enzymatic Assay for human Esterase Plasma (ES) (AID 2283157)", "outline": "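Chemicals were added to plasma-extracted human enzyme in a cell-free format, and activity was read colorimetrically after 0.25 hour. Activity loss was referenced to DMSO; concentration-response top dose was 50 uM.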", "values": [
      {"smiles": "COc1ccc2cc(S(=O)(=O)N[C@H](CC(=O)N[C@H](Cc3ccc(CN4[C@H](C)CCC[C@@H]4C)cc3)C(=O)N(C)C(C)C)c3ccc4c(c3)OCO4)ccc2c1", "AC50": "7.52 µM (active)"},
      {"smiles": "O=CCCCC=O", "outcome": "inactive"},
      {"smiles": "O=C1c2ccccc2C(=O)N1CCc1noc(-c2ccc(CN3CCCCCC3)s2)n1", "AC50": "18.2 µM (active)"},
      {"smiles": "C[C@]12CC[C@@H]3c4ccc(O)cc4CC[C@H]3[C@@H]1CC[C@H]2O", "outcome": "inactive"},
      {"smiles": "CC/C(=C(/CC)c1ccc(O)cc1)c1ccc(O)cc1", "outcome": "inactive"},
      {"smiles": "Cc1c2ccccc2c(C)c2c1ccc1ccccc12", "outcome": "inactive"},
      {"smiles": "COc1cc(C(=O)NC2CCN(C)CC2)ccc1Nc1ncc2c(n1)N(C1CCCC1)CC(F)(F)C(=O)N2C", "outcome": "inactive"},
      {"smiles": "Oc1ccc2ccccc2c1", "outcome": "inactive"},
      {"smiles": "CCN(Cc1cccnc1)C(=O)c1cccc(Cl)c1[C@]1(C)C(=O)N(Cc2ccc(OC)cc2OC)c2ccc(Cl)cc21", "AC50": "16.8 µM (active)"}
    ]},
    {"target": "Glycogen synthase kinase-3 beta (Homo sapiens) (UniProt P49841)", "sequence (P49841 whole entry, looked up)": "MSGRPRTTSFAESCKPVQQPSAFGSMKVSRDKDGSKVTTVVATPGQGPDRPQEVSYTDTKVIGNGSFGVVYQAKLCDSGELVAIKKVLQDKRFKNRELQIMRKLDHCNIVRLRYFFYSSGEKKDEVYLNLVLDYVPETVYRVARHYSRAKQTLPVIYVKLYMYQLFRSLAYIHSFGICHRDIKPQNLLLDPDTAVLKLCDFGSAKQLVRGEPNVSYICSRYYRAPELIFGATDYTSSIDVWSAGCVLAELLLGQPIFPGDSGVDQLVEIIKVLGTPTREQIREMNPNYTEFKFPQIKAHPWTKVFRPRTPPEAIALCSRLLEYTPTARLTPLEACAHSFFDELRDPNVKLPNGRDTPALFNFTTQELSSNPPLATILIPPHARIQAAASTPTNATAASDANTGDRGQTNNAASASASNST", "assay": "NVS_ENZ_hGSK3b: NovaScreen (NVS) Enzymatic Assay for human Glycogen Synthase Kinase-3 beta (GSK3b) (AID 2283165)", "outline": "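Recombinant enzyme with specific fluorescent substrate, 1 h, product separated by electrophoretic mobility shift. Primary duplicate screen at 25 uM; actives (e.g. 30% inhibition) followed in singleton concentration-response to 50 uM. Signal loss fitted versus DMSO.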", "values": [
      {"smiles": "COc1ccc2cc(S(=O)(=O)N[C@H](CC(=O)N[C@H](Cc3ccc(CN4[C@H](C)CCC[C@@H]4C)cc3)C(=O)N(C)C(C)C)c3ccc4c(c3)OCO4)ccc2c1", "outcome": "inactive"},
      {"smiles": "CN1C(=O)N(c2ccccc2Br)Cc2cnc(Nc3ccc4c(c3)OCC(CO)O4)nc21", "note": "(stereo unspecified)", "AC50": "7.73 µM (active)"},
      {"smiles": "CCN(Cc1cccnc1)C(=O)c1cccc(Cl)c1[C@]1(C)C(=O)N(Cc2ccc(OC)cc2OC)c2ccc(Cl)cc21", "outcome": "inactive"},
      {"smiles": "CCCCCCCCOC(=O)c1cc(O)c(O)c(O)c1", "outcome": "inactive"}
    ]},
    {"target": "human Janus Kinase 2 (Jak2), JAK2 (gene 3717) (UniProt O60674)", "sequence (O60674 whole entry, looked up)": "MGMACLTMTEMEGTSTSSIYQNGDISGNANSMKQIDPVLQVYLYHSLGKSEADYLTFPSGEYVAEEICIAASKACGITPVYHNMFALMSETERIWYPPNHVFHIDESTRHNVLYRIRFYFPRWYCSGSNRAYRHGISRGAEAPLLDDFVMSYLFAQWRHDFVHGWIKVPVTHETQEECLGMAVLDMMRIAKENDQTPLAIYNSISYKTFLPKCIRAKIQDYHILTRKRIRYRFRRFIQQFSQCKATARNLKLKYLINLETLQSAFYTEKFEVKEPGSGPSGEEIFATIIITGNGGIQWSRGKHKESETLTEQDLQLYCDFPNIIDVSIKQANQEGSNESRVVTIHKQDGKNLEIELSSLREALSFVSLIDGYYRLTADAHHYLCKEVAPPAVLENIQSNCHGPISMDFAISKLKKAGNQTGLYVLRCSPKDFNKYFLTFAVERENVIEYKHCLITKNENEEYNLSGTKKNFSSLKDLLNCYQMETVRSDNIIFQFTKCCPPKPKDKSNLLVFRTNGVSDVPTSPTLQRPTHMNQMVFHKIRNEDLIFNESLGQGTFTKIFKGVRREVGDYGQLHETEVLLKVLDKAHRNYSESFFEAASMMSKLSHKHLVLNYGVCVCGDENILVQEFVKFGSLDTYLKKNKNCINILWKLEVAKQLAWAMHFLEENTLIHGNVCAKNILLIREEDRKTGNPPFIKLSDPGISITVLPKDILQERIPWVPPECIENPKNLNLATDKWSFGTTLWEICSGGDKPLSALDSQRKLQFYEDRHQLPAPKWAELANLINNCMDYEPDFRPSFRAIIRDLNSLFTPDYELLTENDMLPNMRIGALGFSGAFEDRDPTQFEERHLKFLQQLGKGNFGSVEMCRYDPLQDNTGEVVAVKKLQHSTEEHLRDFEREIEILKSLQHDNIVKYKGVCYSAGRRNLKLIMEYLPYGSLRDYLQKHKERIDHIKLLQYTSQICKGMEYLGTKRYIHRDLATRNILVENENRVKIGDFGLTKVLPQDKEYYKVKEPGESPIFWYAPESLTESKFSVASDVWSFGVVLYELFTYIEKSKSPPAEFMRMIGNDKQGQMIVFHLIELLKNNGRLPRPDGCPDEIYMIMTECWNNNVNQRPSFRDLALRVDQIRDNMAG", "assay": "NVS_ENZ_hJak2: NovaScreen (NVS) Enzymatic Assay for human Janus Kinase 2 (Jak2) (AID 2283169)", "outline": "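Cell-free recombinant human JAK2 enzyme activity assay, fluorescence/electrophoretic mobility shift read 1 h after dosing. Screened in duplicate at 25 uM, then concentration-response up to 50 uM; activity as signal loss relative to DMSO.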", "values": [
      {"smiles": "O=C(O)Cc1cc(I)c(Oc2ccc(O)c(I)c2)c(I)c1", "outcome": "inactive"},
      {"smiles": "CC(C)(C)c1csc(-c2cc3cc(OCc4ccccc4CC(=O)O)ccc3o2)n1", "AC50": "0.00515 µM (active)"},
      {"smiles": "CCN(Cc1cccc(S(=O)(=O)O)c1)c1ccc(C(=C2C=CC(=[N+](CC)Cc3cccc(S(=O)(=O)O)c3)C=C2)c2ccccc2S(=O)(=O)[O-])cc1", "AC50": "12.4 µM (active)"}
    ]}
  ]
}
